# Laboratory results: PubChem BioAssay
# Calls of active or inactive are those of the source.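 The calls were made as follows: active = z-score of at least 1.8 in each of two replicates, scored against plate mean and spread of sample wells; inactive = the rest.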
# Test: galactose survival enhancers in mitochondrial complex I cybrids – cell-based, galactose medium, ATP luminescence, primary screen (AID 1645843);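 also: positive z means more ATP and so rescue of galactose-driven cybrid death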
# Details: complex I mutant cybrid cells, 72 h, active compounds read high
row,SMILES,z-score
1,Cc1nc(NC(=O)N2CCCC(c3nc4ccccc4[nH]3)C2)nn1C (stereo not given),0.195 (inactive)
2,Cc1ccc(CCC(=O)N(C)Cc2cnn(C(C)C)c2)cc1C,-0.565 (inactive)
3,O=C(c1ccccc1-c1nn[nH]n1)N1CCc2[nH]cnc2C1c1ccccn1 (stereo not given),0.23 (inactive)
4,CCn1cnc(NC(=O)NC2CCN(Cc3ccncc3)CC2)n1,3.54 (active)
5,COc1nc2c(cc1C(=O)N1CCOc3ccccc31)CCC2,0.225 (inactive)
6,CCC1(CC)CC1C(=O)N1CCC(n2cc(C(C)(C)O)nn2)CC1 (stereo not given),-0.515 (inactive)
7,CCCCc1cn(C2CCN(C(=O)C3CCCCCC3)CC2)nn1,-0.56 (inactive)
8,FC(F)(F)c1cccc(Cc2noc(CCCN3CCCCC3)n2)c1,0.61 (inactive)
9,O=C(Nc1cccnc1)c1csc(Cc2ccccc2)n1,-0.815 (inactive)
10,O=C(CCC1CC1)Nc1ccnn1C1CCCCC1,0.01 (inactive)
11,CCC(Nc1ncc(C)c(-c2cnn(C)c2)n1)c1nc2ccc(C)cc2[nH]1 (stereo not given),-0.955 (inactive)
12,c1nc(-c2ccc3c(c2)OCCO3)c2sccc2n1,0.225 (inactive)
13,CCCCCC(=O)N1CCC(n2cc(C3CCCC3)nn2)CC1,0.965 (inactive)
14,CCC1(CO)CCCN(c2ncc(C(F)(F)F)cc2Cl)C1 (stereo not given),2.98 (active)
15,O=C(Nc1nc(-c2ccccc2)ns1)N1CCN(C2CCCCC2)C(=O)C1,-0.54 (inactive)
16,CC(Oc1ccc2c(c1)OCO2)C(=O)N1CCCCC1CCN1CCCC1=O (stereo not given),1.73 (inactive)
17,O=c1c2sccc2ncn1Cc1nc2ccccc2[nH]1,0.03 (inactive)
18,CC(Cc1cccnc1)n1cnc2sc3c(c2c1=O)CCCCC3 (stereo not given),0.91 (inactive)
19,O=C(C(=O)N1CCCCC1c1nc2ccc(F)cc2[nH]1)c1ccccc1 (stereo not given),0.05 (inactive)
20,NC(=O)NCc1cn(CC2CCN(C(=O)CC3CCCCCC3)CC2)nn1,-0.605 (inactive)

row,SMILES,z-score
1,CCN(C(=O)c1cc(-c2cnc(C3CC3)nc2)nc2cc(C)ccc12)C(C)C,1.41 (inactive)
2,CCCC1CCCN1Cc1ccccc1OC1(C(=O)O)CCCC1 (stereo not given),-0.265 (inactive)
3,COC(=O)c1nn(CC(=O)Nc2cnn(C)n2)c2ccccc12,1.92 (inactive)
4,OCCCCCNCC1(N2CCOCC2)CCCCCC1,-0.47 (inactive)
5,c1coc(-c2nc3c(cnn3Cc3cccs3)[nH]2)c1,-0.74 (inactive)
6,CC(=O)c1cc(CC(=O)NCc2cc(F)c(F)cc2F)cs1,-0.01 (inactive)
7,Cc1ccccc1N1CCCN(C(=O)CCC(C)C)CC1,3.28 (active)
8,CC(CCCC(C)(C)O)CCNC(C1CC1)C1CC1 (stereo not given),-0.515 (inactive)
9,CCCCc1cn(C2CCN(C(=O)[C@@H]3CCCO3)CC2)nn1,-0.55 (inactive)
10,C=C1C2(C(=O)N3CCC(c4cccc(OC)c4OC)C3)CCC(C2)C1(C)C (stereo not given),1.19 (inactive)
11,c1ccc(Cn2ccnc2CNc2ncnc3nc[nH]c23)cc1,-0.435 (inactive)
12,COc1ccc2c(c1)CC(c1nc(Cc3cccs3)no1)CO2 (stereo not given),-0.1 (inactive)
13,COc1cccc2ccc(-c3ccc(C(C)=O)cc3)nc12,2.67 (active)
14,Cc1nc(C(=O)N2CCCC(Cn3cc(-c4ccsc4)nn3)C2)cs1 (stereo not given),-0.08 (inactive)
15,CC1Cc2cc(C(=O)N3CCC(Cn4cc(C5CC5)nn4)CC3)ccc2O1 (stereo not given),-0.53 (inactive)
16,O=C1CN(c2ncnc3sccc23)CCN1Cc1ccc(F)cc1,0.19 (inactive)
17,CC(C)n1cc(-c2cc(C(=O)N3CCC(C)(C)C3)c3ccc(F)cc3n2)cn1,0.14 (inactive)
18,NC(=O)NCc1cn(C2CCN(C(=O)C3CCCCCC3)CC2)nn1,-0.575 (inactive)
19,O=C(C1CCCCCC1)N1CCc2[nH]nc(C3CCC3)c2C1,0.435 (inactive)
20,CCn1ncc2[nH]c(-c3ccc(-c4ccccn4)cc3)nc21,-1.15 (inactive)
